# Sampled rows, rich in hits. Any-hit rate of the full collection: about 12%.
# G9a block – qHTS Assay for Inhibitors of Histone Lysine Methyltransferase G9a; Histone-lysine N-methyltransferase EHMT2 (Homo sapiens), Q96KQ7; G9a H3K9 monomethylation, AlphaScreen, 2 h; Potency, µM (doses to about 102 µM), inactives show at the highest dose activity, negative = inhibition, hits mostly inhibitors; 350,000 compounds, 8.8% hits; AID 504332, 2011; also: % is scaled to controls: 0 for no effect and ±100 for the full control effect; nearly all actives have a fitted effect of over 75% in size
# Target sequence (Q96KQ7 913-1193 limits assumed): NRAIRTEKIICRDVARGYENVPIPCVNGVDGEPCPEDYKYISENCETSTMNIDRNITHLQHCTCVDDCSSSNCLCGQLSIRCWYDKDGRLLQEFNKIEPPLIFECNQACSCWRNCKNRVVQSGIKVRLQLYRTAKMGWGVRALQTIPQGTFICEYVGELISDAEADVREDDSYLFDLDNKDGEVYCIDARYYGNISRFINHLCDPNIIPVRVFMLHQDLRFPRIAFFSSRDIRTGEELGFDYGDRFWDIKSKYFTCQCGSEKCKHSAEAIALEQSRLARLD
#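 Signal arises when biotinylated H3K9 peptide, once monomethylated, bridges streptavidin donor and antibody-captured acceptor beads. Enzyme at 20 nM was preincubated 15 min with test compounds; peptide 500 nM and SAM 20 uM then reacted for 2 h.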
# JMJD2A Tudor inh – qHTS Assay for Inhibitors of JMJD2A-Tudor Domain; Lysine-specific demethylase 4A (Homo sapiens), O75164; AlphaScreen JMJD2A-Tudor / H3K4me3 peptide binding; Potency, µM (top dose mostly 114 µM), inactives show at the highest dose activity change, negative = inhibition, hits mostly inhibitors; AID 504339, 2011; 390,000 compounds, 4.4% hits; also: % is scaled to controls: 0 for no effect and ±100 for the full control effect; nearly all actives have a fitted effect of over 50% in size
# Sfp PPTase inh – qHTS Assay for Inhibitors of Bacillus subtilis Sfp phosphopantetheinyl transferase (PPTase); 310,000 compounds, 3.5% hits; 4'-phosphopantetheinyl transferase ffp (Bacillus subtilis), Q9F4F7; Potency, µM, for inactives: largest response in the series, negative = inhibition, most hits filed as inhibitors; Biochemical Sfp PPTase activity, qHTS;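 also: the enzyme is Sfp with the accession as filed and its product quenches rhodamine fluorescence; 0% = enzyme reaction without inhibitor and -100% = no enzyme wells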
#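 Sfp 15 nM + cpd, 15 min RT; start w/ rhodamine-CoA 5 uM, BHQ-2-YbbR 12.5 uM (final); 50 mM Hepes pH 7.6, 10 mM MgCl2, 0.01% NP-40, 0.01% BSA; read 525/598 nm at 0 and 30 min.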
# HP1b chromo inh – HTS for Inhibitors of HP1-beta Chromodomain Interactions with Methylated Histone Tails; AlphaScreen HP1-beta / biotin-H3K9me3 peptide binding; AID 540317, 2011; Potency, µM (highest dose often 114 µM), without a hit: top-dose activity change, negative = inhibition, most hits filed as inhibitors; Chromobox protein homolog 1 (Homo sapiens), P83916; 390,000 compounds, 0.56% hits; also: nearly all actives have a fitted effect of over 70% in size
# Target sequence (P83916 whole entry, looked up): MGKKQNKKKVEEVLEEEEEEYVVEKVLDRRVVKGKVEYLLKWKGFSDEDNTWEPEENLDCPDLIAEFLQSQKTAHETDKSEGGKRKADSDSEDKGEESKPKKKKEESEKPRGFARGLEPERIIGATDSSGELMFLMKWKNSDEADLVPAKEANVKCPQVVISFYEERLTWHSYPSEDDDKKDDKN
#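 HP1-beta protein (50 nM final) preincubated 30 min at room temperature with biotinylated H3(1-18)K9me3 peptide (50 nM) in PBS pH 7.4, 0.01% Tween-20, then compound added for 30 min. AlphaScreen streptavidin donor/nickel chelate acceptor beads (10 ug/mL final), 30 min dark, luminescence read.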
# TDP1 inh – qHTS Assay for Inhibitors of Tyrosyl-DNA Phosphodiesterase (TDP1). Tyrosyl-DNA phosphodiesterase 1 (Homo sapiens), Q9NUW8. recombinant TDP1, AlphaScreen DNA substrate cleavage. Potency, µM (series often up to 130 µM), for the others: at the top dose activity change, negative = inhibition, hits mostly inhibitors. 350,000 compounds, 0.28% hits; also: % is scaled to controls: 0 for no effect and ±100 for the full control effect; nearly all actives have a fitted effect of over 40% in size
#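 Here, a 5' biotin and 3' phosphotyrosine-FITC DNA oligonucleotide reports Tdp1 activity: intact substrate bridges AlphaScreen beads, while cleavage leaves a 3' phosphate and drops signal. All incubations at room temperature.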
# BAZ2B block – qHTS Assay for Inhibitors of BAZ2B | Bromodomain adjacent to zinc finger domain protein 2B (Homo sapiens), Q9UIF8 | AlphaScreen BAZ2B-H3K14Ac peptide displacement | Potency, µM (highest dose often 114 µM), inactives show top-dose activity change, negative = inhibition, most hits filed as inhibitors | 360,000 compounds, 4.4% hits | AID 504333, 2011; also: % is scaled to controls: 0 for no effect and ±100 for the full control effect; nearly all actives have a fitted effect of over 60% in size
#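 Compounds, titrated to a top concentration of 110 uM, were incubated 30 min at room temperature with preformed BAZ2B/acetyl-K14 H3 peptide complex (50 nM each). Proximity signal was measured by AlphaScreen after 20 min with beads.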
# * = called active by the depositor; ? = inconclusive; . = no result shown; ! = repeats disagree; [ ] = another dose, or the depositor's remark. Calls follow the shape of the dose curve; as a rule, active = well fitted curve in the direction sought with a large enough effect; inconclusive = small, poorly fitted or top-dose-only effect, or another doubt; inactive = no such curve, though single readings can be large; an effect the other way counts as inactive or inconclusive. Potency is read from the fitted curve at half-maximal effect.
SMILES,G9a block,JMJD2A Tudor inh,Sfp PPTase inh,HP1b chromo inh,TDP1 inh,BAZ2B block
CCN1CCN(c2ncc3c(n2)CCN(Cc2sccc2C)C3)CC1,18µM*,?,.,21%,6%,?
CC(=O)Nc1ccc(C)cc1-c1nc2ccccc2n(CC(=O)c2ccc(Cl)cc2)c1=O,?,-8%,.,43%,11%,-17%
CC(=O)N1CCN(S(=O)(=O)c2cccc(C(=O)Nc3ccc4c(c3)CCC4)c2)CC1,28µM*,-20%,5%,28%,5%,18%
C=CCn1c(O)c(N=NC(=S)Nc2cccc(OC)c2)c2ccccc21,28µM*,?,12%,?,11%,7.9µM*
COc1ccc(CN(C)C(=O)CNC(=O)Cc2cccc3ccccc23)c(OC)c1OC,.,-13%,2%,32%,0%,-12%
CNc1nc(Cl)c(SC)c(NCc2ccc(F)cc2)n1,3%,7%,15%,36%,.,2%
Cc1ccc(-c2ccc(NC(=O)C3C4C=CC(C4)C3C(=O)O)cc2)o1 (centres undefined),16µM*,-32%,2.2µM*,14%,5%,?
Clc1cccc(Cl)c1OCCCCN1CCCCC1,22µM*,20µM*,10%,?,.,79µM*
COc1ccc(C(=O)NC(=S)N(Cc2ccccc2)Cc2ccccc2)cc1,59%[12.7 µM],56µM*,5%,?,10%,8.9µM*
CN(C)CCCN(C(=O)c1ccc2c(c1)CCCC2)c1nc2c(F)cccc2s1,?,45µM*,40µM*,?,0%,?
CC(C)C(=O)N1CCc2cc(-c3csc(N)n3)ccc21,?,-23%,40µM*,-22%,3%,?
CC(C)CN(C(=O)c1cccc([N+](=O)[O-])c1)c1c(N)n(CC(C)C)c(=O)[nH]c1=O,50µM*,6%,21%,37%,6%,23%
Cc1cccc(CCNC(=O)CC2C(=O)NCCN2CC2CCCCC2)n1 (centres undefined),?,3%,12%,41%,1%,0%
COc1ccc(Nc2nc(N)c(C(=O)c3ccc(OC)cc3)s2)cc1,?,?,-25%,15%,.,-24%
CN(C(=O)CSc1nnc(-c2ccc(F)cc2)c2ccccc12)C1CCS(=O)(=O)C1 (centres undefined),22µM*,-24%,-14%,21%,1%,?
CC1CCCCC1NCC(=O)NCc1ccc(F)cc1 (centres undefined),10µM*,1.3µM*,-15%,?,-3%,50µM*
CC(C)(C)NC(=O)[C@H]1CN(Cc2cccnc2)CCN1C[C@@H](O)C[C@@H](Cc1ccccc1)C(=O)N[C@H]1c2ccccc2C[C@H]1O,7%[59 µM],.,10%,.,9%,.
COc1ccc(/C=C2\SC(N)=NC2=O)cc1,3%,-10%,8%,57%,1%,-13%
O=C(NNS(=O)(=O)c1ccc(F)cc1)c1ccccc1,.,14µM*,15%,6%,3%,3%
COc1ccc2nc(NC3=NCCC3)sc2c1,33%[59 µM],-24%,4%,-2%,7%,-25%
Cc1ccc(C)c(N(C(=O)c2ccco2)C(C(=O)NC2CCCC2)c2ccco2)c1 (centres undefined),26%,-10%,7%,10%,-15%[0.0935 µM],-8%
Nc1nc(N)c2[nH]c(=S)[nH]c2n1,.,3.5µM*,.,?,.,.
COc1ccc(N=C2NN=C(c3c(C)[nH]c4ccccc34)CS2)cc1,8.9µM*,?,35µM*,?,8%,40µM*
N#C/C(=C\c1ccccc1)c1nc(-c2cc3c(ccc4ccccc43)oc2=O)cs1,-6%[59 µM],1%,.,40%,-9%[12.3 µM],3%
CCn1c(=O)n(CC)c2cc(N3CCCC3)c(NC(=O)c3ccccc3C)cc21,50µM*,?,-10%,-2%,8%,?
SMILES,G9a block,JMJD2A Tudor inh,Sfp PPTase inh,HP1b chromo inh,TDP1 inh,BAZ2B block
CCCCCCN1C=CC(=C/C=C(\C#N)C(=O)OCC)C=C1,9%[12.7 µM],-17%,4%,23%,6%,?
CCOc1ccc(N2C(=O)c3cccnc3C2Nc2ccc(C)c(C)c2)cc1 (centres undefined),89µM*,-20%,11%,3%,5%,-31%
Cc1cc2c(n1-c1ccc(C(=O)O)cc1)CCCCC2,7.9µM*,.,-13%,.,.,13µM*
O=C(Nc1cccc(Cl)c1)c1cccc(N2C(=O)C3CC=CCC3C2=O)c1 (centres undefined),79µM*,-26%,-7%,?,25µM*,?
CCCNC(=O)c1ccc(-c2nc3ccccc3s2)s1,22%,-24%,-13%,21%,-3%,4.5µM*
O=C(CN1CC(=O)Oc2ccccc21)OCC(=O)c1ccc(F)cc1,?,10µM*,50µM*,39%,?,8.9µM*
CCOC(=O)NC(NC(=S)Nc1ccc(OC)cc1)C(Cl)(Cl)Cl (centres undefined),6.3µM*,0%,12%,13%,3%,-4%
Fc1ccc(COc2ccccc2C(=S)N2CCCC2)cc1,1.8µM*,79µM*,?,?,-3%,-7%
Cc1ccc(C2=NOC3(CC(=O)N(c4ccc(C)cc4)C3=O)C2)cc1 (centres undefined),.,3%,6%,29%,-5%,-3%
CC1Cc2ccccc2N1C(=S)NC(=O)c1ccco1 (centres undefined),40µM*,-35%,40µM*,?,8%,.
COc1ccc(-c2nc3cnc(N4CCNCC4)nc3n(Cc3cccc(OC)c3)c2=O)cc1,-2%[12.7 µM],.,?,.,.,.
O=C(N/N=C/c1cc(Br)cc(Br)c1O)c1cccc(S(=O)(=O)N2CCOCC2)c1,45%[59 µM],89µM*,14%,0%,.,-1%
Cc1ccc(CNC(=O)C(C)n2c(=O)cc(-c3ccccc3)c3c(C)nn(C)c32)cc1 (centres undefined),-2%[59 µM],-15%,.,24%,6%,-14%
c1ccc(-c2nc(-c3ccco3)cs2)nc1,?,-36%,45µM*,-26%,4%,6%

# Source: PubChem (National Center for Advancing Translational Sciences (NCATS))
